# Source: PubChem BioAssay (Tox21)
# Records with an inconclusive call do not appear. Calls of active or inactive are those of the source. The call rests on the fitted dose curve.
# Assay: qHTS assay to identify small molecule agonists of the hypoxia (HIF-1) signaling pathway - cell viability counter screen (AID 1224844); further: nearly all actives have a fitted effect of over 50% in size
# Details: HRE-bla ME-180 viability, CellTiter-Glo luminescence, 17 h; series mostly up to 76.8 µM; activity change, negative = cytotoxicity: at the top concentration
# Outline: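 Cytotoxicity measured by CellTiter-Glo ATP luminescence in the wells also read for beta-lactamase signal. Cells were HRE-bla ME-180 (2,000/well, 0.5% dialyzed FBS), exposed to compounds for 17 h at 37C.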
# On the % scale 0 is the no-effect control and ±100 the full control effect; potency means the concentration at half of the fitted maximal effect.
Compound,"activity change, negative = cytotoxicity",Potency
O=c1[nH]c2ccccc2n1CCCN1CCC(n2c(=O)[nH]c3cc(Cl)ccc32)CC1,-17.8% [at 35.3 µM] (inactive),–
Oc1ccc(C2(c3ccc(O)cc3)CCCCC2)cc1,–,52.1 µM (active)
CC(C)C1CCC(Cc2ccc(Cl)cc2)C1(O)Cn1cncn1 (stereo not given),–,54.4 µM (active)
CCCOCC(=Nc1ccc(Cl)cc1C(F)(F)F)n1ccnc1,-8.23% (inactive),–
OC(Cc1ccccc1Cl)(Cn1cncn1)C1(Cl)CC1 (stereo not given),8.88% (inactive),–
C[C@]12CC[C@H](O)C[C@H]1CC[C@@H]1[C@@H]2C[C@@H](O)[C@]2(C)[C@@H](C3=CC(=O)OC3)CC[C@]12O,–,11 µM (active)
CCOP(=O)(NC(C)C)Oc1ccc(SC)c(C)c1 (stereo not given),-1.68% (inactive),–
Oc1c(Cl)c(Cl)cc(Cl)c1Cl,0.98% (inactive),–
Cc1cc(C(C)(C)c2cc(C)c(O)c(C)c2)cc(C)c1O,-23.1% (inactive),–
CN(C)c1ccc(N=Nc2ccccc2)cc1,17.7% (inactive),–
O=C(O)c1cc[c]([Hg][Cl])cc1,–,54.9 µM (active)
O=C1c2ccccc2C(=O)C1C(=O)C(c1ccccc1)c1ccc(Cl)cc1 (stereo not given),–,9.77 µM (active)
N#CCCC(Br)(C#N)CBr (stereo not given),–,19.5 µM (active)
N#Cc1c(-c2ccc(Cl)cc2)[nH]c(C(F)(F)F)c1Br,-1.12% (inactive),–
CN(C)CCc1c[nH]c2cccc(O)c12,-1.51% (inactive),–
Oc1c(Br)c(Br)c(Br)c(Br)c1Br,–,43.9 µM (active)
O=C(O)C1C2CCC(O2)C1C(=O)O (stereo not given),–,inactive
CC(C)CC(C)(c1ccc(O)cc1)c1ccc(O)cc1,-11.7% (inactive),–
Oc1cc(Cl)c(Cl)c(Cl)c1,-23.2% (inactive),–
CC(=O)OC1(c2ccccc2)CCN(CCc2ccccc2)CC1,3.18% (inactive),–
